Results on 97 molecules are retold here after PubChem BioAssay AID463173 (ICCB-Longwood Screening Facility, Harvard Medical School, 2010).

The campaign covered roughly 52,000 compounds. About 4,300 (8.3%) were called active. Shown is part of a subset that was picked to be rich in actives. Values without a mark were called inactive. No stated cut-off is given here; in the data, active means survival mostly below about 52% (no sharp cut-off); inactive means mostly above about 56%.

The experiment concerns DeltatarO mutant. The experiment is described as follows: growth inhibition of S. aureus wild type versus tarO mutant, primary screen, teichoic acid synthesis inhibitors, RN4220, OD600 (AID 463173). The conditions noted are these: OD600, 18 h, stronger effect = lower value, screened at 18.75 µg/mL (by protocol).
Consider `CN(C)c1ccc(C(CNC(=O)Cc2ccc(Cl)cc2)N2CCOCC2)cc1` (configuration not stated), for which the survival was 63%.

Turning to `CCOc1ccc(CC(=O)Nc2c(C(=O)c3ccccc3)oc3ccc(Cl)cc23)cc1OCC`, the survival was 48%.

In the case of `CC1=C(C(=O)Nc2ccccc2)C(c2ccc[nH]2)n2ncnc2N1` (configuration not stated), the survival is 20% (active).

In the case of `CC(=O)N1CCCC1c1nc2ccccc2n1Cc1cc(C)ccc1C` (configuration not stated), the survival was 106%.

Regarding `O=C(Nc1ccc(Cl)c(-c2nc3ccccc3o2)c1)c1ccc(-c2cccc([N+](=O)[O-])c2)o1`, the survival is 37% (active).

For `COc1ccc(-n2ncc(C(=O)NCCN3CCOCC3)c2C2CCN(C(=O)OC(C)(C)C)CC2)cc1`, the survival is 119%.

`Cc1ccccc1OCC(=O)Nc1nnc(S(=O)(=O)N2CCCC2)s1`: the survival is 42% (active).

With `O=C(CCc1ccccc1)NN1C(=O)c2ccccc2C1=O`, the survival is 61%.

On to `COc1cc(/C=C/c2nc(C#N)c(N3CCN(C)CC3)o2)cc(OC)c1OC`, for which the survival is 73%.

With `COCCCNC(=O)c1ccc(Cn2c(=O)c3cccn3c3cccnc32)cc1`, the survival was 70%.

For the molecule `Clc1ccc(-c2nnn3c2nc(NC2CCCCC2)c2ccccc23)cc1`, the survival is 17% (active).

In the case of `O=C(CSc1n[nH]c(-c2ccccc2Cl)n1)NCCc1ccccc1`, the survival was 87%.

In the case of `Cc1ccc(/C=C/c2onc(C)c2S(=O)(=O)N2CCC(C(=O)NCc3ccc(Cl)cc3)CC2)cc1`, the survival was 93%.

With `COc1ccc(NC(=O)C(Cc2ccccc2)n2cccc2)cc1OC` (configuration not stated), the survival is 79%.

Consider `Cc1ccc(-n2nc3ccc(NC(=O)COc4ccccc4C)cc3n2)cc1`, for which the survival is 72%.

Turning to `COc1ccc(-c2nc3sc(CCNS(=O)(=O)c4c(C)cc(C)cc4C)c(C)n3n2)cc1`, the survival is -1% (active).

Regarding `O=C(NCCO)C(=O)Nc1c2c(nn1-c1ccc(F)cc1)CSC2`, the survival is 82%.

As to `CCOC(=O)c1cc(C(=O)OCC)c(=S)[nH]c1O`, the survival was 98%.

Take `CCC(=O)N1CCc2cc(S(=O)(=O)NC(C(=O)NCc3ccc(OC)cc3)C(C)C)ccc21` (configuration not stated): the survival was 92%.

For the molecule `CCOC(=O)Cn1c(C2CC(=O)N(c3ccc(C)cc3)C2)nc2ccccc21` (configuration not stated), the survival was 66%.

In the case of `COc1ccccc1C(=O)Nc1nc2n(n1)C(c1ccc(F)cc1)C=C(c1ccc(Cl)cc1)N2` (configuration not stated), the survival is 49%.

As for `Fc1ccc(CN2CCc3nc(N4CCN(c5ccccc5F)CC4)ncc3C2)c(F)c1`, the survival is 77%.

Consider `Cc1ccc(N2CC(NC(=O)C3CC3)CC2=O)cc1C` (configuration not stated), for which the survival is 94%.

For the molecule `COc1ccccc1-c1nnc(C2CCN(C(=O)c3ccc(C)cc3)CC2)o1`, the survival is 91%.

Consider `Cc1nn(-c2ccccc2)c2c1N(CCCC(=O)NCc1ccccc1)C(=O)CS2`, for which the survival is 99%.

On to `CC(C)(C)c1ccc(CN(Cc2ccco2)c2cnc(S(C)(=O)=O)nc2C(=O)Nc2ccc(F)cc2)cc1`, for which the survival is 102%.

As to `COC(=O)Cn1c(C(=O)OC)cc2c1ccn2-c1ccc(F)cc1`, the survival is 93%.

Consider `CCc1ccc(-n2c(=O)c3c(C)c(C(=O)N(C)C)sc3n(CC(=O)Nc3cc(Cl)ccc3C)c2=O)cc1`, for which the survival was 131%.

For the molecule `CC(C)CN(c1ccccc1)S(=O)(=O)c1nnc(NC(=O)C2CCCCC2)s1`, the survival is 51%.

In the case of `Cc1ccc(-c2nc3ccc(Cl)cn3c2Nc2ccccc2C)s1`, the survival is 107%.

Turning to `Cc1ccc(S(=O)(=O)CCC(=O)Nc2ccc(Br)cc2C)cc1`, the survival is 85%.

On to `CC(C)(C)OC(=O)N1CCC(c2c(C(=O)N3CCN(c4ccccn4)CC3)cnn2-c2ccc(F)cc2F)CC1`, for which the survival was 79%.

`CC1CCN(c2nc3ccccc3nc2SCC(=O)Nc2ccccc2C(C)C)CC1`: the survival is -1% (active).

As for `CCc1c(C)nc(SCC(=O)N2CCN(c3ccccc3OC)CC2)[nH]c1=O`, the survival is 77%.

`CCOC(=O)c1ccc(NC(=O)c2cc3c(n(-c4ccc(C)cc4)c2=O)CC(C)(C)CC3=O)cc1`: the survival is 153%.

In the case of `CCOc1ccc(/C=C/c2nc(C#N)c(N3CCN(CC)CC3)o2)cc1`, the survival is 70%.

In the case of `CCOC(=O)c1c(-c2ccccc2)oc2ccc(NS(=O)(=O)c3ccc(OC)cc3)cc12`, the survival was 60%.

Take `COc1ccccc1-c1cc2nc(C)c(CCC(=O)NCCc3cccc(C)c3)c(C)n2n1`: the survival is 55%.

In the case of `O=C(NCC(c1cccnc1)N1CCc2ccccc21)c1cccc(C(F)(F)F)c1` (configuration not stated), the survival was 45% (active).

For the molecule `CCOc1ccc(-c2cn3c(n2)sc2cc(C(=O)NCCc4ccc(OC)c(OC)c4)ccc23)cc1`, the survival was 49% (active).

For the molecule `CCc1nc2nc(C)cc(Nc3ccc(Br)cc3F)n2n1`, the survival is 128%.

As for `CCC(=O)Nc1ccccc1-c1nc2ccccc2n(C(C)C(=O)Nc2cccc(Cl)c2C)c1=O` (configuration not stated), the survival is 42% (active).

On to `CCOc1ccc(OCC)c(NS(=O)(=O)c2ccc3[nH]c(=O)ccc3c2)c1`, for which the survival was 8% (active).

As for `COc1ccc(NC(=O)Cn2c(=O)c3cccn3c3ccccc32)cc1`, the survival is 49%.

Regarding `CCCCC(CC)CNC(=O)c1ccc(Cn2c(=O)[nH]c3cc(OC)c(OC)cc3c2=O)cc1` (configuration not stated), the survival was 72%.

Regarding `COCCNC(=O)CCCn1c(SCc2ccccc2Cl)nc2c(sc3ccccc32)c1=O`, the survival was 129%.

`O=C(Cn1c(=O)c2cccn2c2ccc(F)cc21)N1CCN(c2ccccc2F)CC1`: the survival is 56%.

For the molecule `Clc1ccc(CN2CCN(c3ncnc4sc5c(c34)CCCC5)CC2)cc1Cl`, the survival was 107%.

Regarding `COc1ccc(-c2cc(C(=O)NCCc3ccccc3)c3c(-c4ccccc4)[nH]nc3n2)cc1`, the survival was 87%.

For the molecule `COc1cccc(NC(=O)C2CCCN(S(=O)(=O)c3cccc4nonc34)C2)c1` (configuration not stated), the survival was 90%.

In the case of `CCOC(=O)c1ccccc1NC(=O)CSc1nnc(CC)n2c1cc1occc12`, the survival is 63%.

For the molecule `O=C(Cc1ccccc1)Nc1c(C(=O)N2CCN(c3ccc(F)cc3)CC2)oc2ccccc12`, the survival was 49%.

As for `COc1ccccc1NC(=O)CCn1nc(-c2ccccc2)c2ccccc2c1=O`, the survival was 42% (active).

On to `Cc1ccc(NC(=O)CSc2nc(-c3ccco3)nc3cc(=O)[nH]n23)cc1C`, for which the survival was 135%.

`CC(C)c1ccc(NC(=O)Cn2c(=O)n(CCc3ccccc3)c(=O)c3ccccc32)cc1`: the survival was 82%.

In the case of `CCCCCOC(=O)CSc1nc2sc3c(c2c(=O)n1Cc1ccccc1)CC(C)(C)OC3`, the survival was 41% (active).

As to `COc1ccc(Cn2c(CNS(=O)(=O)c3ccc4c(c3)CCCC4)nc3cccnc32)cc1`, the survival is 128%.

Consider `COc1ccc(Nc2nc(-c3ccc(C)cc3)nc3ccccc23)c(OC)c1`, for which the survival was 75%.

Take `Cc1ccc(Cl)cc1N1CCN(c2ncnc3onc(-c4ccc(F)cc4)c23)CC1`: the survival was 97%.

As for `CC1CCc2onc(C(=O)N3CCN(c4cccc(Cl)c4)CC3)c2C1` (configuration not stated), the survival was 69%.

With `O=c1[nH]c2ccc(S(=O)(=O)Nc3cc(Cl)ccc3O)cc2o1`, the survival was 86%.

Regarding `CCNC(=O)C1CCCN(c2nn3cc(-c4ccc(C)cc4)nc3s2)C1` (configuration not stated), the survival was 74%.

Consider `O=C(Cn1c2[n+](c3ccccc31)CC(O)CS2)N1CCCCC1` (configuration not stated), for which the survival is 72%.

Turning to `Cc1ccc(CNC(=O)c2sc3nc(C)cc(C)c3c2-n2cccc2)cc1`, the survival was 90%.

`Cc1ccc(C)c(N2CCN(C(=O)c3cc4ccc5cccnc5c4[nH]3)CC2)c1`: the survival was 95%.

With `O=C(Nc1ccc(Br)cc1)c1ccc(F)c(S(=O)(=O)NC2CCCCCC2)c1`, the survival was 84%.

Take `COc1ccc(CCNC(=O)c2ccc(Cn3c(=O)c4cccn4c4cccnc43)cc2)cc1OC`: the survival is 48% (active).

Turning to `Cc1cccc(C(=O)Nc2nnc(S(=O)(=O)N(C)Cc3ccco3)s2)c1`, the survival is 25% (active).

On to `CCC(C(=O)NCCc1ccc(SC)cc1)n1nc(C)c2c(C)n(-c3ccc(C)cc3)nc2c1=O` (configuration not stated), for which the survival is 80%.

For the molecule `CC(=O)c1ccc(NC(=O)c2nc(-c3ccccc3)n(-c3ccc(C)cc3)n2)cc1`, the survival is 60%.

Regarding `CCOC(=O)Cn1cc2c(c1-c1ccc(Cl)cc1)c(=O)n(C)c(=O)n2C`, the survival is 60%.

`Cc1nn(CCCC(=O)Nc2ccccc2C(F)(F)F)c(=O)c2c1sc1ccccc12`: the survival was 74%.

For the molecule `Cc1ccc(NC(=O)n2ncc3c(C)cccc32)c(C)c1`, the survival is 85%.

Take `N#CC(C#N)=C(C#N)c1cc2c([nH]1)CCCC2`: the survival is 81%.

For the molecule `O=C(Cn1c(-c2cccs2)cc2cc(F)ccc21)NCCc1ccc(Cl)cc1`, the survival is 91%.

On to `Cc1ccc(-c2nnc(Nc3ccc(Cl)c(Cl)c3)c3ccccc23)cc1S(=O)(=O)NCCO`, for which the survival is 79%.

For the molecule `CCOC(=O)c1c(NC(=O)/C=C/c2ccc(C)cc2)sc2c1CCCC2`, the survival is 22% (active).

Regarding `COC(=O)c1ccc(-n2c(/C=C\c3cccc(Br)c3)nc3ccccc3c2=O)cc1`, the survival is 70%.

In the case of `Cc1ccc(Nc2c(-c3ccc(C)cc3)nc3c(C)cccn23)cc1`, the survival was 9% (active).

With `COc1ccc(CCNc2nc3c(c(=O)n(C)c(=O)n3C)n2Cc2ccc(F)cc2)cc1OC`, the survival was 90%.

As for `COc1cccc2sc(NC(=O)c3ccc4c(c3)OCCO4)nc12`, the survival was 88%.

For the molecule `COc1ccc(-c2cn3c(n2)sc2cc(C(=O)NCCCN4CCN(C)CC4)ccc23)cc1`, the survival was 95%.

On to `Cc1ccccc1-c1noc(CCC(=O)Nc2cccc(C)c2C)n1`, for which the survival is 88%.

Regarding `COC(=O)c1cccc(CN2C(=O)SC(Nc3ccc(C)cc3)C2=O)c1` (configuration not stated), the survival is 50%.

Regarding `Cc1ccc(CSC2=Nc3ccccc3C3=NC(CCC(=O)NCc4cccs4)C(=O)N23)c(C)c1` (configuration not stated), the survival is 76%.

As to `CCCCNC(=O)Cn1c(=O)cc(C)c2c(C)nn(-c3ccc(CC)cc3)c21`, the survival is 55%.

`CCCN1C(=O)C2(c3ccccc31)c1c(oc3ccccc3c1=O)C(=O)N2CCCOC(C)C` (configuration not stated): the survival is 48%.

For `Cc1ccccc1C(=O)Nc1sc2c(c1C(=O)N1CCC(C)CC1)CCC(C)C2` (configuration not stated), the survival is -3% (active).

Turning to `CCOC(=O)c1cc2c(=O)n3ccccc3nc2n(Cc2ccco2)c1=NC(=O)c1ccc(OC)cc1`, the survival was 34% (active).

As to `CCOc1ccc(OCC)c(NC(=O)CN(C)S(=O)(=O)c2ccc3[nH]c(=O)oc3c2)c1`, the survival was 85%.

Turning to `CC(=O)c1ccc(NC(=O)Cn2cnc3nc4c(cc3c2=O)CC(C)CC4)cc1` (configuration not stated), the survival is 60%.

Turning to `CCN1CC=C2C(C#N)=C(N)C(C#N)(C#N)C(C)C2C1` (configuration not stated), the survival is 80%.

For the molecule `CCS(=O)(=O)N1CCN(S(=O)(=O)c2ccc(Cl)cc2)CC1`, the survival was 88%.

For the molecule `Cc1ccccc1NC(=O)c1ccc(NC(=O)N2CCSc3ncccc32)cc1`, the survival was -2% (active).

Turning to `CCCCc1ccc(NC(=O)c2ccc3c(c2)CCN3S(=O)(=O)c2ccccc2)cc1`, the survival is 53%.

Take `COc1ccc(S(=O)(=O)c2c(SC)nn(Cc3ccccc3C)c2NC(C)=O)cc1`: the survival is 55%.

In the case of `COc1ccccc1C(=O)Nc1cc2c(cc1N1CCCC1)n(C)c(=O)c(=O)n2C`, the survival is 89%.
